ChEMBL document CHEMBL1201862, “PubChem BioAssay data set” (2004)
The campaign covered roughly 400,000 compounds. About 2,100 (0.53%) were called active. Another 14% or so got no clear call; they are omitted. How the calls were made is not given here. The sample as a whole holds a higher share of actives than the screen did.

These compounds were tested against Ataxin-2 (Homo sapiens) (UniProt Q99700) (assay: qHTS for Inhibitors of ATXN expression.).
Chain of Ataxin-2 (Homo sapiens) (Q99700 whole entry): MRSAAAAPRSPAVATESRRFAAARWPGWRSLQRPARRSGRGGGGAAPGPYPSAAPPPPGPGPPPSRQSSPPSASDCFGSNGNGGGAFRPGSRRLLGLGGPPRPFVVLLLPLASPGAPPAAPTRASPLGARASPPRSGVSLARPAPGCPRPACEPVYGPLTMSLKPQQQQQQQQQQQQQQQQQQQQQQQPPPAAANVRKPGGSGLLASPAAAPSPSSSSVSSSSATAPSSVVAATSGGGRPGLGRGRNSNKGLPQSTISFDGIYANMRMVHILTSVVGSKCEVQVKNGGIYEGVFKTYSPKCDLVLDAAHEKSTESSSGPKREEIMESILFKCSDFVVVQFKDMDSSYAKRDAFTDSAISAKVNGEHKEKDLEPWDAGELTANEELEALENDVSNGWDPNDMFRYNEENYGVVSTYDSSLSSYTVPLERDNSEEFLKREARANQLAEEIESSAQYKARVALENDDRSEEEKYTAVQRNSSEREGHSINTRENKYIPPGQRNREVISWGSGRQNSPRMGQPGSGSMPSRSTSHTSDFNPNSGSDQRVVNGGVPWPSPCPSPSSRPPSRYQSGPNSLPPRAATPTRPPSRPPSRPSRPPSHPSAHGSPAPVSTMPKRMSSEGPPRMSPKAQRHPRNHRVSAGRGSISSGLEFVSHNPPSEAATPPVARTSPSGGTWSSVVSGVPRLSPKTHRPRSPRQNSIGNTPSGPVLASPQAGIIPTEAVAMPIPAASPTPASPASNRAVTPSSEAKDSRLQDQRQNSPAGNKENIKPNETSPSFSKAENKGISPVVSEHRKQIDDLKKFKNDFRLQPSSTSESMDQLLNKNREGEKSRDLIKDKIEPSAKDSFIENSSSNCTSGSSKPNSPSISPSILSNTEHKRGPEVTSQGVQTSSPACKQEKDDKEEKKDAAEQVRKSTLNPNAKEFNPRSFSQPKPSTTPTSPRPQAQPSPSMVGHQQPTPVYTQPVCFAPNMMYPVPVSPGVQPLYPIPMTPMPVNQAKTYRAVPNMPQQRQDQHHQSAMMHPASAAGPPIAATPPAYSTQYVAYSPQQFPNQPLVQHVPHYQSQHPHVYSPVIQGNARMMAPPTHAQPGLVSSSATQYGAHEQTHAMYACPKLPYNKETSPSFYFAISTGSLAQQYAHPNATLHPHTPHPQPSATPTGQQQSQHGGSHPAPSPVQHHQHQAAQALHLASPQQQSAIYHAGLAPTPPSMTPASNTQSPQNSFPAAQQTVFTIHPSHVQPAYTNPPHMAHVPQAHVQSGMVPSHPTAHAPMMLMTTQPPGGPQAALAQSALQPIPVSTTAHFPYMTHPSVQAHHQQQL
Type: functional
In the case of `CC(C)(C)c1ccc(/C=C2\Oc3c(ccc(O)c3CN3CCN(CCO)CC3)C2=O)cc1`, the Potency is reported as “inactive”.
With `CCN(CC)c1cc(C)c(C#N)c2nc3ccccc3n12` the Potency was “inactive”.
In the case of `Cc1ccc(NC(=S)NCc2ccccc2)cc1C`, the Potency is reported as “inactive”.
With `COc1ccc(Cn2c(C(=O)O)c(CNCCc3cc(OC)ccc3OC)c3ccc(C)cc32)cc1` the Potency was 22.4 µM (active).
`CCN1CCCC1CNC(=O)c1ccc2c(c1)NC(=O)/C(=C\c1ccc(C)cc1)S2` (centres undefined) was tested, and the Potency was 35.5 µM (active).
For `O=C1c2cccc3cccc(c23)N1Cc1ccc(F)cc1`, the Potency was “inactive”.
With `CC1C/C(=C\c2cccnc2)C(=O)/C(=C/c2cccnc2)C1` (centres undefined) the Potency was 11.2 µM (active).
For `CCOc1ccc(-c2c(=O)n(OCc3nc4ccccc4[nH]3)c3ccccc3[n+]2[O-])cc1`, the Potency was “inactive”.
`O=C(Oc1cccc(C(=S)N2CCCCC2)c1)c1ccccc1` was tested, and the Potency was “inactive”.
For `O=S(=O)(Nc1ccc(Cl)cc1)c1ccc(N2CCOCC2)c(NC(=S)NC2CC2)c1`, the Potency was “inactive”.
With `Cc1ccc(-n2c(C)cc(C(=O)COc3cccnc3[N+](=O)[O-])c2C)cc1` the Potency was “inactive”.
With `Clc1ccc2oc(-c3ccccc3)cc(=NCCCN3CCOCC3)c2c1` the Potency was “inactive”.
`COCC(=O)Nc1nc2n(n1)C(c1ccc(Cl)cc1)CC(c1ccc(OC)cc1)N2` (centres undefined) was tested, and the Potency was “inactive”.
With `COCCn1c(N)c(C(=O)NCC2CCCO2)c2nc3ccccc3nc21` (centres undefined) the Potency was “inactive”.
In the case of `O=C(Cc1ccccc1)Nc1nc(-c2ccc(F)c(F)c2)cs1`, the Potency is reported as “inactive”.
For `CCn1nc([N+](=O)[O-])c(C(C#N)c2nc3cc(C(F)(F)F)ccc3s2)c(Cl)c1=O` (centres undefined), the Potency was 28.2 µM (active).
With `c1cc2cc(CNc3nc(NCC4CC4)nc4ccsc34)ccc2o1` the Potency was 25.1 µM (active).
In the case of `Cc1c(C(=O)NCc2ccc3c(c2)cc(C)n3C)cccc1[N+](=O)[O-]`, the Potency is reported as “inactive”.
For `N#Cc1cccc(CN2CCCN(Cc3ccc(F)cc3)S2(=O)=O)c1`, the Potency was “inactive”.
In the case of `O=C(O)c1ccc2c(c1)ncn2C1CCCC1`, the Potency is reported as “inactive”.
`O=C(CCCCn1c(=O)[nH]c2ccsc2c1=O)NCc1ccc2c(c1)OCO2` was tested, and the Potency was “inactive”.
For `CCN(CC)CCCC(C)n1c2nc(=O)[nH]c(=O)c-2nc2cc(Cl)ccc21` (centres undefined), the Potency was “inactive”.
For `CCc1ccc(S(=O)(=O)Nc2ccc(-c3nc4cccnc4s3)cc2)s1`, the Potency was “inactive”.
In the case of `Cc1c(CCOC(=O)CC23CC4CC(CC(C4)C2)C3)sc[n+]1CC(=O)c1ccccc1`, the Potency is reported as 29.9 µM (active).
For `O=[N+]([O-])c1ccc(-c2nc(-c3ccncc3)no2)cc1`, the Potency was “inactive”.
For `NNC(=O)c1cc2c(ccc3ccccc32)o1`, the Potency was “inactive”.
`CC(C)(C)OC(=O)N1CCC(NC(=O)c2[nH]cnc2C(=O)Nc2cccc(Cl)c2)CC1` was tested, and the Potency was 35.5 µM (active).
With `Cc1cc(C(=O)N/N=C/c2cn(C)nc2C)c2ccccc2n1` the Potency was “inactive”.
With `Oc1c(Cl)cc(Cl)cc1/C=N/NC(=S)NC1CC2C=CC1C2` (centres undefined) the Potency was “inactive”.
`Cc1ccc(S(=O)(=O)N2CCN(CC(=O)N3CCCC3)CC2)c(C)c1` was tested, and the Potency was “inactive”.
For `CC(=O)Nc1ccc(NC(=O)C(C)OC(=O)CCSc2ccccc2Cl)cc1` (centres undefined), the Potency was “inactive”.
`Cn1c(=O)[nH]c(=O)c2c1nc(Br)n2Cc1ccc(Cl)cc1` was tested, and the Potency was “inactive”.
`CCN(CC)Cc1c(O)ccc2cc(-c3nc4ccccc4n3C)c(=O)oc12` was tested, and the Potency was “inactive”.
For `CCCCCC(=O)N[C@@H](c1ccccc1)[C@@H](O)C(=O)O[C@H]1C[C@@]2(O)[C@@H](OC(=O)c3ccccc3)C3[C@](C)(C(=O)[C@H](OC(C)=O)C(=C1C)C2(C)C)[C@@H](O)C[C@H]1OC[C@@]31OC(C)=O` (some centres undefined), the Potency was 6.31 µM (active).
For `O=C1N=C(N2CCN(c3ccccc3)CC2)S/C1=C/c1ccco1`, the Potency was “inactive”.
For `COc1ccc(C2=NN(C(=O)c3ccccc3)C(c3ccc(OC)c(OC)c3)C2)c(O)c1` (centres undefined), the Potency was “inactive”.
With `CCC(C)NC(=O)c1sc2nc(C)c(C(=O)Nc3ccc(C)cc3C)c(-c3ccccc3Cl)c2c1N` (centres undefined) the Potency was “inactive”.
With `O=C(Nc1ccc2nc3n(c(=O)c2c1)CCCCC3)c1cc([N+](=O)[O-])ccc1F` the Potency was 39.8 µM (active).
With `COc1cccc(CNC(=O)C2CCN(c3nnc(N4CCCC4=O)s3)CC2)c1` the Potency was “inactive”.
With `CNC(=O)c1c(NC(=O)c2ccc(S(=O)(=O)N3CCCC(C)C3)cc2)sc2c1CCC2` (centres undefined) the Potency was “inactive”.
With `O=C(NC1CC1)c1cc(-c2ccc(Br)cc2)nc2ccccc12` the Potency was “inactive”.
For `Cc1ccc(OCCCN2CCC(C(O)(c3ccccc3)c3ccccc3)CC2)cc1`, the Potency was 35.5 µM (active).
For `O=C(COC(=O)/C=C/C(=O)OCC(=O)NC12CC3CC(CC(C3)C1)C2)NC12CC3CC(CC(C3)C1)C2`, the Potency was 31.6 µM (active).
With `N#Cc1cccc(-c2csc(C(O)(c3ccccc3)C(F)(F)F)n2)c1` (centres undefined) the Potency was 20 µM (active).
In the case of `COc1ccc2nc(NCCN=C(S)NCCCN3CCOCC3)c(C#N)cc2c1`, the Potency is reported as “inactive”.
`O=c1c2ccccc2c(-c2ccc(F)cc2)nn1-c1ccc(C(F)(F)F)cc1` was tested, and the Potency was “inactive”.
`Cc1csc(SCC(=O)Nc2ccccc2[N+](=O)[O-])n1` was tested, and the Potency was “inactive”.
With `C=Cc1ncc(OC)c2c1[nH]c1ccccc12` the Potency was 11.9 µM (active).
With `Nc1cc(Cl)nc(N/N=C/c2c(O)ccc3ccccc23)n1` the Potency was “inactive”.
For `Cn1cc(/C=N/Nc2ccccc2)c2ccccc21`, the Potency was “inactive”.
In the case of `Cc1ccc2nc3c(cc(C(=O)NCC4CCCO4)c(=N)n3CC3CCCO3)c(=O)n2c1` (centres undefined), the Potency is reported as “inactive”.
`Cc1ccc2nc(-c3ccc(NC(=O)c4cccnc4)cc3)oc2c1` was tested, and the Potency was 25.1 µM (active).
For `CCn1nc(NC(C)=O)c2cc3ccc(C)cc3nc21`, the Potency was “inactive”.
For `CCN(CC)CCNC(=O)c1cc2cc(Br)ccc2s1`, the Potency was “inactive”.
With `C/C(=N\NC(=O)c1ccc(-n2cnnn2)cc1)c1ccc(Cl)cc1` the Potency was “inactive”.
In the case of `COc1ccc2c(c1)c(=Cc1ccc(N(C)C)cc1)c1cc(-c3ccccc3)[n+](C)n12`, the Potency is reported as 17.8 µM (active).
For `COc1ccc(/C=N/N(C)C2=NS(=O)(=O)c3ccccc32)cc1`, the Potency was “inactive”.
For `O=C(CCl)N1N=C(c2ccco2)CC1c1cccs1` (centres undefined), the Potency was 17.8 µM (active).
`Cc1cc(OC(C)C(=O)NC2CC(C)(C)NC(C)(C)C2)c2c(C)c(C)c(=O)oc2c1` (centres undefined) was tested, and the Potency was “inactive”.
For `COc1ccc(CCNC2CCc3ccccc3C2)cc1` (centres undefined), the Potency was “inactive”.
`CSCCC(NC(=O)C1CCCC1)c1nnc2ccccn12` (centres undefined) was tested, and the Potency was “inactive”.
For `COc1ccccc1[C@@H]1C(c2ccccc2)=NN(c2ccc(Br)cc2)[C@H]1C(=O)N1CCOC1=O`, the Potency was “inactive”.
`NC(=O)c1nsc(C(=O)N(c2cccc(F)c2)C(C(=O)NCc2ccccc2)c2ccc(O)cc2)c1N` (centres undefined) was tested, and the Potency was “inactive”.
In the case of `CC1CCCCC1NC(=O)CN1C(=O)c2cccc(N)c2C1=O` (centres undefined), the Potency is reported as “inactive”.
`COc1ccc(/C=N/Nc2ncnc3sc(C)c(C)c23)cc1` was tested, and the Potency was “inactive”.
`Cc1cc(C(F)(F)F)c(C#N)c(SCC(=O)Nc2nc3cc(Br)ccc3s2)n1` was tested, and the Potency was “inactive”.
`CCN1/C(=C/c2ccc3cc(C)ccc3[n+]2CC)Sc2cc(C)ccc21` was tested, and the Potency was 10.6 µM (active).
`CC(C)c1cc(C(=O)N/N=C/C(Br)=C/c2ccccc2)[nH]n1` was tested, and the Potency was 31.6 µM (active).
For `Cc1ccc(CSc2nc(-c3ccccc3C)nc3c2Cc2c(CO)cnc(C)c2O3)cc1`, the Potency was 28.2 µM (active).
`CS(=O)(=O)c1ccc(C(=O)OCc2nnc(-c3ccc(Cl)cc3)o2)cc1[N+](=O)[O-]` was tested, and the Potency was 28.2 µM (active).
For `C=CCn1c(SCC(=O)NC2CCCCC2)nc2ccccc2c1=O`, the Potency was “inactive”.
In the case of `O=C(O)CSc1nnc(-c2cccc(S(=O)(=O)N3CCOCC3)c2)n1-c1ccc(F)cc1`, the Potency is reported as “inactive”.
With `O=C(c1ccc(Cl)cc1)C1CCN(C(=O)c2ccccc2F)CC1` the Potency was “inactive”.
With `Cc1nc(-c2ccc(S(=O)(=O)Oc3ccc(Cl)cc3Cl)s2)cs1` the Potency was “inactive”.
For `COc1cccc(OCC(=O)Nc2ccccc2-c2ccccc2)c1`, the Potency was “inactive”.
For `COc1ccc(Cl)cc1NC(=O)CCS(=O)(=O)c1cccc2nonc12`, the Potency was “inactive”.
For `CN(/N=C/c1cc(Cl)cc(Cl)c1O)C(=S)NC(C)(C)C`, the Potency was “inactive”.
For `Cc1cccc(NC(=S)N(CCCN2CCCC2)Cc2cccn2Cc2ccc(Cl)cc2)c1`, the Potency was 25.1 µM (active).
With `CCN(CC)CCn1c(C)nc2c(sc3nc4c(cc32)COC(C)(C)C4)c1=O` the Potency was “inactive”.
In the case of `O=C1c2ccccc2C(=O)c2c(NCCCN(CCO)CCO)cccc21`, the Potency is reported as 26.7 µM (active).
For `CCn1c(/C=C/c2cc[n+](C)cc2)nc2ccccc21`, the Potency was “inactive”.
With `COc1ccc(S(=O)(=O)N2CCOCC2)cc1NC(=O)COc1cccnc1[N+](=O)[O-]` the Potency was “inactive”.
`COc1ccccc1[C@H]1C(c2ccc(F)cc2)=NN(c2ccccc2)[C@@H]1CO` was tested, and the Potency was “inactive”.
`Cc1cccc(-n2c(=O)c(C#N)cc3c(=O)n4ccccc4nc32)c1` was tested, and the Potency was “inactive”.
For `Cc1cccc(OC(=O)c2ccc3c(=O)n4c(nc3c2)CCC4)c1`, the Potency was “inactive”.
With `O=C1OCCN1C(=O)[C@H]1[C@H](c2ccc(Cl)cc2)C(c2cccc(Cl)c2)=NN1c1ccccc1` the Potency was “inactive”.
For `Nc1c(C(=O)NCc2ccco2)c2nc3ccccc3nc2n1CCc1ccc(F)cc1`, the Potency was “inactive”.
With `CCCc1nnc(SCC(=O)Nc2ccccc2F)o1` the Potency was “inactive”.
In the case of `CCCCCCc1cc2cc(-c3nnc(-c4cc(OC)c(OC)c(OC)c4)o3)c(=O)oc2cc1O`, the Potency is reported as “inactive”.
For `N#CC(c1nc2ccccc2nc1N1CCOCC1)S(=O)(=O)c1ccccc1` (centres undefined), the Potency was “inactive”.
`COC(=O)c1ccc(C(=O)N(CCN(C)C)c2nc3c(Cl)cccc3s2)cc1` was tested, and the Potency was “inactive”.
In the case of `CCOC(=O)Cc1csc(NC(=O)c2ccc3ncsc3c2)n1`, the Potency is reported as 35.5 µM (active).
In the case of `CCN1C(=O)c2cccc3c(S(=O)(=O)NCc4cccnc4)ccc1c23`, the Potency is reported as “inactive”.
For `COc1ccc2nc(N3CCC(O)CC3)c(C#N)cc2c1`, the Potency was “inactive”.
In the case of `COc1ccc(/C=C2\SC(=S)N(NS(=O)(=O)c3ccccc3)C2=O)c(OC)c1`, the Potency is reported as 39.8 µM (active).
With `CCOc1cc(C(c2c(C)[nH]n(-c3ccccc3)c2=O)c2c(C)[nH]n(-c3ccccc3)c2=O)ccc1O` the Potency was 28.2 µM (active).
`COc1cc(C(=O)OCc2ccc(C)cc2)cc(NC(=O)c2cccs2)c1OC` was tested, and the Potency was “inactive”.
In the case of `Cc1cnc(NC(=O)c2cc(-c3ccccc3)nn2-c2ccccc2)s1`, the Potency is reported as “inactive”.
In the case of `COc1ccc(C2C=C(C)Nc3nc4ccccc4n32)cc1` (centres undefined), the Potency is reported as “inactive”.
